According to PubChem BioAssay (Tox21):
Unmarked numbers belong to inactive results. The source made the active and inactive calls. Calls come from the whole dose curve.

Molecular target: Acetylcholinesterase (Homo sapiens) (UniProt P22303)
Test: Acetylcholinesterase (AChE) small molecule antagonists: enzyme-based qHTS assay with human liver microsomes (AID 1347399); note: nearly all actives have a fitted effect of over 60% in size
Settings: Potency: qHTS inhibition; outcome: qHTS inhibition; series mostly up to 115 µM; activity change, negative = inhibition: at the top concentration
Method in brief: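 Recombinant human AChE (50 mU/mL in the enzyme mix) and human liver microsomes (0.25 mg/mL final) were preincubated with compound and NADPH (0.25 mg/mL final) for 30 min at 37 C. Acetylthiocholine/DTNB was then added; thiocholine was read colorimetrically after 10 min at room temperature.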
% is set by controls: 0 for no effect and ±100 for the full control effect.

Sequence of Acetylcholinesterase (Homo sapiens) (P22303 whole entry, looked up): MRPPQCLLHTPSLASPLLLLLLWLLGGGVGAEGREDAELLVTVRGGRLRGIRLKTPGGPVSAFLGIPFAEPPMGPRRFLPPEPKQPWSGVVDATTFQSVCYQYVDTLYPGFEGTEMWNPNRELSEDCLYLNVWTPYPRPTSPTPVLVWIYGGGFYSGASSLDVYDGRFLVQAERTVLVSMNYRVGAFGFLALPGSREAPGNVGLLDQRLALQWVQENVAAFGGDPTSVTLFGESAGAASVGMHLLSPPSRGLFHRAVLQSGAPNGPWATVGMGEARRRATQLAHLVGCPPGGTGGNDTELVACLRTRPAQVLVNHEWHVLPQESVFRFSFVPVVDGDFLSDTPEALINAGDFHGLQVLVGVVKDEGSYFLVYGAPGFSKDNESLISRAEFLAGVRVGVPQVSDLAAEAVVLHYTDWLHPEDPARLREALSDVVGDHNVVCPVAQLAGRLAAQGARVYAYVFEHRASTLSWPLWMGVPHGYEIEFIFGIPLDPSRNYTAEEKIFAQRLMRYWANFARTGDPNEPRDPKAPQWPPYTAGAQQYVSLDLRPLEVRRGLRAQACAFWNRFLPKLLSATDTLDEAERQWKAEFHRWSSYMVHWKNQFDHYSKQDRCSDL

Structure (SMILES)	Potency	outcome	activity change, negative = inhibition
COc1ccc2nc(N)sc2c1	inactive	–	–
CCOc1ccccc1OCC1CNCCO1 (stereo not given)	–	inactive	–
CCC(Cc1c(I)cc(I)c(N)c1I)C(=O)O (stereo not given)	inactive	–	–
CC/C(=C\C(=N/O)C(N)=O)C(C)[N+](=O)[O-] (stereo not given)	–	–	-2.18%
Cc1cccc(OCCOc2cccc(C)c2)c1	–	–	-0.311%
CCCCCCCC(=O)Oc1c(Br)cc(C#N)cc1Br	–	–	0.299%
CCc1c(C(=O)NN2CCCCC2)nn(-c2ccc(Cl)cc2Cl)c1-c1ccc(Br)cc1	–	–	0.146%
Fc1ccccc1	–	–	1.05%
CC1=Nc2ccc3ccccc3c2C1(C)C	–	–	-2.99%
c1cnc(N2CCN(Cc3ccc4c(c3)OCO4)CC2)nc1	–	–	-0.502% [at 53 µM]
C#Cc1cccc(Nc2ncnc3cc(OCCOC)c(OCCOC)cc23)c1	–	–	-0.338% [at 53 µM]
CCOC(=O)[C@H](CCc1ccccc1)N[C@@H](C)C(=O)N1Cc2ccccc2C[C@H]1C(=O)O	inactive	–	–
CC(C)N1C(=O)c2ccccc2C1=O	–	–	-2.11%
N[C@@H](C(=O)N[C@@H]1C(=O)N2C(C(=O)O)=C(Cl)CS[C@H]12)c1ccccc1	–	–	-5.46% [at 10.5 µM]
O=C(O)Cc1cn(-c2ccccc2)nc1-c1ccc(Cl)cc1	–	–	-0.168% [at 53 µM]
Cc1cccc(N(C)C(=S)Oc2ccc3ccccc3c2)c1	inactive	–	–
C[C@@H](N)C(=O)O	–	–	-6% [at 53 µM]
c1ccc2c(c1)-c1ccc3ccc4cccc5cc-2c1c3c45	–	–	1.7% [at 53 µM]
CCCCCCCCCCCC[N+](C)(C)CCCS(=O)(=O)[O-]	–	–	-0.48%
Cc1cc(C(C)(C)C)c(O)c(C)c1Cn1c(=O)n(Cc2c(C)cc(C(C)(C)C)c(O)c2C)c(=O)n(Cc2c(C)cc(C(C)(C)C)c(O)c2C)c1=O	–	–	2.65%
